# Assay results as given in PubChem BioAssay (NCI).
# This is part of a sample that, as a whole, favours compounds with a hit. Of some 83,000 tested, about 20% had one in any assay.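 Treatment: one concentration, 48 hours, 96-well format. Scoring: percent growth, with anything below 10 considered active.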 Values without a mark were called inactive. Calls of active or inactive are those of the source.
# Test system: OVCAR-3 ovarian
# Assay: NCI-60 one-dose screen, 48 h (100 = growth as untreated, 0 = no growth, -100 = all killed)
# Conditions: 10 µM unless noted
# Method: Growth inhibition of the OVCAR-3 human tumor cell line is measured as a screen for anti-cancer activity. Cells are grown in 96 well plates and exposed to the test compound for 48 hours. Compounds are tested at a single concentration, which is 10^-5 M for most compounds. The reported endpoint is percent growth (GI% or GIPRCNT), where numbers from 0 - 100% represent growth inhibition, and numbers from -100% - 0 represent cell death. For example, a value of 40 represents 60% growth inhibition. A value of 0 means no net growth occurred over the course of the experiment. A value of -40 indicates 40% of cells at the beginning of the experiment died by the end of the experiment. A value of -100 means all cells are dead at the end of the experiment.
# NCI-60 Human Tumor Cell Lines Screen was performed using the standard one-dose NCI protocol, which is described in more detail at https://dtp.cancer.gov/discovery_development/nci-60/default.htm.
# Compounds with GIPRCNT values below 10 were considered active. Activity score was based on GIPRCNT using the following formula: […]
# Score is 0 for GIPRCNT values of 100 or above, 50 for GIPRCNT values of 0, and 100 for GIPRCNT values of -100.
row,SMILES,growth
1,Cc1cc(Cl)nc(N(CCNc2ccnc3cc(Cl)ccc23)Cc2ccccn2)n1,3.13% (active)
2,CCOC(=O)Oc1c(OC)cc(C(=O)c2ccc(OC)c(OC(=O)CCl)c2OC)cc1OC,-18.4% (active)
3,N#CC1=C(N)Oc2c(ccc3ccccc23)C1c1ccccc1Cl (stereo not given),5.72% (active)
4,COc1cc(/C=C\c2cc(/C=C\c3ccc(O)c(OC)c3)n(C(=O)COc3ccccc3)n2)ccc1O,-4.46% (active)
5,O=c1[nH]nc(-c2ccccc2)c2sc3ncc(-c4ccc(Br)cc4)n3c12,0.339% (active)
6,Cn1cc(CC2CC(=O)N(c3ccccc3)C2=O)sc1=NC(=O)c1ccccc1 (stereo not given),99.2%
7,CN(C)CCn1c2ccc(Br)cc2c2nc3ccccc3nc21,39.9%
8,CN1C(=O)NC(c2ccc3c(c2)OCO3)C=C1c1ccccc1 (stereo not given),91.1%
9,C=C1C(=O)O[C@H]2[C@H]1CC/C(CNC(=O)/C=C/c1cccc(OC)c1)=C\CC[C@@]1(C)O[C@@H]21,-62.6% (active)
10,COc1cc(/C=C2\COc3ccc(-c4ccccc4)cc3C2=O)cc(OC)c1,69%
11,NC(=NCCCOc1ccc(F)cc1)Nc1ccc(I)cc1,80.5%
12,C=C(C)[C@@H]1CC[C@]2(C(=O)N3CCN(C)CC3)CC[C@]3(C)[C@H](CC[C@@H]4[C@@]5(C)CC[C@H](O)C(C)(C)[C@@H]5CC[C@]43C)[C@@H]12,-94% (active)
13,CC/C(=C\c1ccc(OC)cc1)C(=O)c1ccc(OC)cc1,211%
14,COc1ccc(-c2cnc3c(-c4cccc5ncccc45)cnn3c2)cc1,57.7%
15,c1ccc2c(-c3nccs3)c[nH]c2c1,103%
16,O=S(=O)(NCCNc1nccc(-c2c(-c3cccc(F)c3)nc3sccn23)n1)c1ccc(Cl)cc1,65.4%
17,COc1cc(CC(=O)n2ncc3ccc(N)cc32)cc(OC)c1OC,108%
18,COc1cc(C2=C(c3cn(C)c4ccccc34)COC2=O)cc(OC)c1OC,-13.8% (active)
19,CC1(C)CC[C@]23CC[C@]4(C)[C@H](CC[C@@H]5[C@@]6(C)CCCNC(C)(C)[C@@H]6CC[C@]54C)[C@H]2[C@H]1OC3,-31.2% (active)
20,Cc1cc2nc3c4cc([N+](=O)[O-])ccc4n(CCN(C)C)c3nc2cc1C,-8.29% (active)

row,SMILES,growth
1,CCCCCCCC(=O)OCC/C=C/C1OC1C1OC(=O)/C=C\C=C\C(=O)N(C(C)=O)C(=O)/C=C(/C)CCC2OC2C1OC(=O)NC(C)=O (stereo not given),61.2%
2,CCNC(=O)Oc1ccc(/C(=C(\C)c2ccccc2)c2ccc(OCCN(CC)CC)cc2)cc1,93.7%
3,O=C1c2cccc3c(-c4ccc5c(c4)ncn5C4CCCCC4)ccc(c23)C(=O)N1c1nc2ccccc2s1,89.8%
4,O=C(/C=C/c1ccc[nH]1)c1ccc(-n2ccc(C(F)(F)F)n2)c(F)c1,99.8%
5,c1ccc(Cn2cnc3ccc(-c4nc(-c5ccc6c(c5)ncn6C5CCCCC5)cn5ccnc45)cc32)cc1,-35.7% (active)
6,CC1(C)CC(=O)C2=C(C1)N(c1ccc(F)cc1F)C(N)=C(C#N)C2c1cc(Br)ccc1F (stereo not given),99.7%
7,Cc1ccc(-n2nc3c(c(C#N)c2=O)CC(c2ccccc2[N+](=O)[O-])C([N+](=O)[O-])=C3O)cc1 (stereo not given),87.5%
8,[O-][n+]1c(Cl)cc(Cl)c2ccccc21,93.7%
9,O=C(/C=C/c1ccc(Cl)cc1)c1ccc(NC(=O)N2CCN(c3cc4c(cc3F)c(=O)c(C(=O)O)cn4C3CC3)CC2)cc1,93.8%
10,C=C1C(=O)O[C@H]2[C@H]1CC/C(COC(=O)NCCc1c[nH]c3ccc(OC)cc13)=C\CC[C@@]1(C)O[C@@H]21,-74.3% (active)
11,O=C1Nc2ccccc2/C1=C\c1c(-c2ccc(F)cc2)nc2ccccn12,62.1%
12,CCCCCC(=O)Oc1ccc(/C(=C(\C)c2ccccc2)c2ccc(OCCN3CCCCC3)cc2)cc1,90.5%
13,COc1cccc(C(=O)NNc2nc(Cl)nc(N3CCN(C(c4ccccc4)c4ccccc4)CC3)n2)c1,10.5%
14,Nc1c(C(=O)Nc2cccc3cnccc23)sc2nc3c(cc12)CN(Cc1ccccc1)CC3,108%
15,COc1cc(NC(C)CCCNC(=O)CCC(=O)NCCCNCCCCCCCCCCNCCCNC(=O)CCC(=O)NCCCC(C)Nc2cc(OC)cc3cccnc23)c2ncccc2c1 (stereo not given),41.4% [8 µM]
16,COc1cccc(-c2nc3occn3c2-c2ccnc(NCCCNS(=O)(=O)c3ccc(C(F)(F)F)cc3)n2)c1,100%
17,Cc1cnc(C(=O)Nc2nc3ccc(S(=O)(=O)Nc4ccc(C(C)(C)C)cc4)cc3[nH]2)cn1,-14.3% (active)
18,Nc1nc(Nc2ccccc2SSc2ccccc2Nc2nc(N)nc(-c3ccc(C(F)(F)F)cc3)n2)nc(-c2ccc(C(F)(F)F)cc2)n1,80.5%
19,C#Cc1cccc(NC(=O)c2cccc(NC(=O)CCl)c2)c1,-71.3% [8.25 µM] (active)
20,COc1cc(/C=N/O)nc(-c2ccccn2)c1,18.2%
